hgDAF12 agonist: H. glycines DAF-12 receptor agonists, primary screen, cell-based, luminescence, HEK293, GAL4 fusion, UAS-luciferase; Nuclear hormone receptor DAF-12 (Heterodera glycines), GAL4 fusion; HEK293 GAL4-hgDAF12 UAS-luciferase reporter, agonist luminescence; normalized to butyrate control; activation, % at 6.8 µM; 370,000 tested, 1.8% active;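 active = activation above a cutoff set at the mean of all screened compounds plus 3 SD, cut at about 10% in these data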
DAX1 inh-1: DAX1 (NR0B1) inhibitors on StAR promoter, primary screen, cell-based, luminescence, SF-1 (NR5A1), full-length DAX-1; HEK293T StAR-luciferase reporter, SF-1/DAX-1 repression relief; inhibition, % at 6.8 µM; 370,000 tested, 1.1% active; AID 652010, 2013;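 active = inhibition above the mean over all tested compounds plus 3 SD, cut at about 3.6% in these data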;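 also: higher inhibition means more luminescence from relief of DAX-1 repression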
SMARCA2 act: SMARCA2 (BRM) function activators, primary screen, cell-based, luminescence, high throughput | MG213 cells, MMTV-luciferase reporter, dexamethasone, overnight | AID 652017, 2013 | 370,000 tested, 1% active | activation, % at 9.1 µM; in the data active = activation above about 7.8%
ssDAF-12 act: S. stercoralis DAF-12 nuclear receptor activators, primary screen, cell-based, luminescence, HEK293, GRIP1 co-expression, lit1-tk-luc. Nuclear hormone receptor DAF-12 (Strongyloides stercoralis). HEK293 ssDAF-12/GRIP1 lit1-tk-luc reporter; % of 3 µM dafachronic acid response. activation, % at 6.8 µM. 370,000 tested, 1% active. AID 652126, 2013;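 active = activation above the mean over all tested compounds plus 3 SD, cut at about 0.9% in these data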
DAX1 inh-2: DAX1 (NR0B1) inhibitors, primary screen, cell-based, HEK293, Gal4-DAX1, luciferase luminescence; inhibition, % at 6.75 µM; HEK293 Gal4-DAX1 luciferase reporter; Nuclear receptor subfamily 0 group B member 1 (Homo sapiens), P51843; 340,000 tested, 0.99% active;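 active = inhibition above the mean over all tested compounds plus 3 SD, cut at about 4.2% in these data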;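 also: inhibition shows as a rise in luminescence from relieved DAX1 repression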
Target sequence (P51843 207-470 limits assumed): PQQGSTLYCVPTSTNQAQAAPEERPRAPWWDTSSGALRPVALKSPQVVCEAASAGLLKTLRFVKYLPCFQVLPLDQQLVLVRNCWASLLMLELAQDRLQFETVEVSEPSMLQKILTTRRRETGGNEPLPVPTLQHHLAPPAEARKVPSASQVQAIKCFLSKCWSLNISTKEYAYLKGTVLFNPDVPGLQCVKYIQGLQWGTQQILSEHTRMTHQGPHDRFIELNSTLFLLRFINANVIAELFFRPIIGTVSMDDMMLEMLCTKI
hcDAF-12 act: H. contortus DAF-12 nuclear receptor activators, primary screen, cell-based, luminescence, HEK293, lit1-tk-luc reporter | activation, % at 6.8 µM | AID 652067, 2013 | HEK293 hcDAF-12 lit1-tk-luc reporter; 0% DMSO, 100% Δ7-dafachronic acid | 370,000 tested, 1.4% active;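 active = activation above the mean of all tested compounds plus 3 SD, cut at about 5.5% in these data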
Of the large screens only hits and unclear results are named; the others gave an inactive call. Only some compounds are listed: those with a hit (about 4.8% of all), similar ones and a draw of the others.

CCOc1ccc(CN(C)CC(=O)Nc2cc(OC)c([N+](=O)[O-])cc2C)cc1	ssDAF-12 act 1.2
CCCCC(CC)C1OCC(CN2CCCC2)O1 (centres undefined)	none
Cc1ccc(NC(C)C(=O)N/N=C/c2c[nH]c3ccccc23)cc1 (centres undefined)	none
Cc1cc(C(=O)N/N=C/c2ccc3c(c2)OCO3)c(C)o1	hgDAF12 agonist 11
Cc1ccc(NC(=O)CN(C)C(=O)/C=C/c2cccs2)cc1	ssDAF-12 act 1.3
COC(=O)c1ccc(-c2nc3cc(Cl)c(N)cc3s2)cc1	hgDAF12 agonist 11
Cc1cc2nc(-c3cccc(Br)c3)c(Cc3ccsc3)n2c(C)c1Br	none (no result: DAX1 inh-2)
OCC[C@H]1C[C@@H](O)[C@H](O)[C@]2(Cc3ccccc3CO2)O1	none
Cc1ccc(S(=O)(=O)Nc2nc(C)cc(NCCN)n2)cc1	DAX1 inh-2 4.7
CCOC(=O)c1c(-c2ccccc2)cn2c(C)cc(C)nc12	hgDAF12 agonist 12
Cc1ccc(Sc2ncccc2C(=O)N(C)Cc2cccs2)c(C)c1	DAX1 inh-2 4.6
CC1(C)CNC(=S)N1Cc1ccccc1	DAX1 inh-2 4.3
COC(=O)CCC(=O)c1oc2ccccc2c1NC(=O)CCCN1C(=O)c2ccccc2C1=O	none
CCC(C(=O)NC(C)(C)C)N(C(=O)Cn1nnc(-c2ccccc2F)n1)c1cccc2c1CCCC2 (centres undefined)	DAX1 inh-2 4.3
CCCCNC(=O)N(O)C1N(/N=C/c2cccnc2)C(=S)SC1(C)C (centres undefined)	none
O=C(NCCCN1CCOCC1)c1c(-c2ccccc2)oc2c1C(OCCCCCO)CCC2 (centres undefined)	none (no result: DAX1 inh-2)
CN(Cc1ccc(C(C)(C)C)cc1)C(=O)C1CCN(C(=O)Nc2ccccc2)CC1	DAX1 inh-2 7.6
COc1cc2c(cc1OC)C(NC(=O)C(F)(F)F)CNC2=O (centres undefined)	hgDAF12 agonist 12.6
Cc1cccc(/C=N/NC(=O)c2cc(Br)ccc2O)n1	none
CSCCC(c1nc2ccccc2[nH]1)n1c(/C=C/c2ccc(F)c(F)c2)nc2ccccc21 (centres undefined)	ssDAF-12 act 0.9 (no result: DAX1 inh-2)
COc1ccc(-c2nc(-c3cccnc3)no2)cc1	hgDAF12 agonist 11, ssDAF-12 act 1.3
CCOC(=O)C1CCN(c2ncnc3c2cnn3-c2ccccc2)CC1	none
COc1ccc(-c2nc(CN3CCN(Cc4ccccc4)CC3)c(C)o2)cc1	none
O=C(NCc1cccs1)C1CCN(S(=O)(=O)c2cccc3cccnc23)CC1	DAX1 inh-2 4.3
O=C(O)c1c(C(=O)O)c(-c2ccc(Cl)c(Cl)c2)n2c1CSC2	none
COc1ccccc1C(=O)NNC(=S)NC(=O)c1sc2ccccc2c1Cl	hcDAF-12 act 6.1
COC(=O)CCC(=O)CN	DAX1 inh-2 4.7
O=C(/C=C/c1ccccc1)c1ccc2c(c1)OCCCCO2	hgDAF12 agonist 12
CN1N=C(c2ccc(Cl)cc2)CC(c2ccc(Cl)cc2)C1=O (centres undefined)	none
O=[N+]([O-])c1ccc2c(c1)-c1ccccc1C2=NO	none
Cc1ccccc1OCC(=O)N/N=C/c1ccc([N+](=O)[O-])o1	none
O=C1CC(c2ccco2)CC2=C1C=Nc1ccccc1N2 (centres undefined)	none
CCOc1ccc(N(CC(=O)NCc2ccccc2C)S(C)(=O)=O)cc1	DAX1 inh-2 4.3
CN=c1scc(-c2ccco2)n1/N=C/c1ccc(O)c(O)c1	hgDAF12 agonist 17, hcDAF-12 act 8.4
Cc1cc(C(=O)NCc2cccs2)cs1	none (no result: hgDAF12 agonist, DAX1 inh-1, SMARCA2 act, ssDAF-12 act, hcDAF-12 act)
COC(=O)c1ccc2nc(-c3ccccc3)c(Cc3ccc(C)cc3)n2c1	ssDAF-12 act 0.9 (no result: DAX1 inh-2)
CCOc1ccc2nc(SC3CC(=O)N(c4ccc(C)cc4)C3=O)sc2c1 (centres undefined)	none
CC(/C=C/C=C/c1ccccc1)=N/NC(=O)c1ccc2c(c1)OCCO2	ssDAF-12 act 1.2
Nc1[nH]c(C(=O)c2ccccc2)c(-c2ccccn2)c1C(=O)c1c[nH]c2ccccc12	ssDAF-12 act 1.3 (no result: DAX1 inh-2)
CCc1ccc(Nc2nnc(SCC(=O)Nc3ccc(C(=O)O)cc3)s2)cc1	DAX1 inh-1 3.7
C=CCSc1nncn1/N=C/c1ccc(OC)cc1	hgDAF12 agonist 11.2, DAX1 inh-2 4.9
CCOC(=O)C1(CC2CC2)CCN(C(=O)c2ocnc2C)CC1	DAX1 inh-2 4.3
C=C(c1cn(C(C)=O)c2ccccc12)c1cn(C(C)=O)c2ccccc12	hcDAF-12 act 5.7
CC(=O)Nc1ccccc1-c1nc2ccccc2nc1OCC(=O)c1ccc(Cl)cc1	none
O=C(N/N=C/C1CC2CCC1C2)c1c[nH]c2ccccc12 (centres undefined)	hcDAF-12 act 5.7
C[C@@H]1ON(C)[C@H]2C[C@H]3c4cc(-c5ccc(F)cc5)ccc4CCN3C[C@@H]12	ssDAF-12 act 0.9 (no result: DAX1 inh-2)
O=C(/C=C\c1ccco1)NC(=S)Nc1ccccc1O	none
Cc1nnc(NC(=O)CSc2ccc(-c3ccc(Cl)cc3)nn2)s1	none
CC(=NC1CC1)C1=C(O)c2ccccc2C1=O	none
O=C(NNC(=O)c1ccncc1)NC1CCCCC1	DAX1 inh-2 4.8
O=C(c1ccccc1Cl)c1c(O)c2ccccc2oc1=O	DAX1 inh-2 5.6
O=C(Nc1cccc(O)c1)c1cccc(S(=O)(=O)N2CCCCCC2)c1	none
CCC(CC)NC(=O)COC(=O)c1ccc2c(c1)C(=O)N(Cc1ccco1)C2=O	none
O=C(c1cncnc1)N1CCC(n2nnc3ncccc32)CC1	none (no result: DAX1 inh-2)
O=C(COC(=O)/C=C/c1ccc2ccccc2n1)NNC(=O)c1ccc([N+](=O)[O-])cc1	none
CCc1cc(=O)n2c([nH]c3ccccc32)c1C#N	none
CCn1nc(NC(=O)c2ccncc2)c2cc3ccc(C)cc3nc21	none
CC(=O)c1cccc(NC(=O)Nc2nc(C)cc(C)n2)c1	DAX1 inh-2 4.7
C[C@@H]1Cn2cnc(C(=O)N[C@@H](C)C(=O)OC(C)(C)C)c2C(=O)N1	none
CC(=O)n1cc(C2C(=O)CC(C)(C)CC2=O)c2ccccc21	ssDAF-12 act 1.4, hcDAF-12 act 6.3
CC(C)c1ccc(NC(=S)NC2CCN(Cc3ccccc3)CC2)cc1	none
Cc1ccc(NC(=O)C2(C)CCN2C(=O)CC(c2ccccc2)c2ccccc2)cc1 (centres undefined)	none (no result: DAX1 inh-2)
Cc1nc(-c2ccc(F)cc2)c(CC(=O)N(C)CC(=O)Nc2ccccc2C(F)(F)F)s1	none
Cc1ccc(-c2nn[nH]n2)cc1	ssDAF-12 act 1.1
C[C@@H]1[C@@H](O)C[C@@]2(C[C@H](O)c3cc(F)ccc3O2)O[C@H]1c1ccccc1Cl	none (no result: DAX1 inh-2)

Screening results from PubChem.
